From PubChem BioAssay (EPA / NIEHS) come the findings set out here.

The structures appear in SMILES notation. Calls of active or inactive are those of the source. Rule for the calls: active = hit-call score of the fitted dose curve at least 0.9, where 1 is the maximum; inactive = score below 0.9.

Chain of Paired box protein Pax-6 (Homo sapiens) (P26367 whole entry, looked up): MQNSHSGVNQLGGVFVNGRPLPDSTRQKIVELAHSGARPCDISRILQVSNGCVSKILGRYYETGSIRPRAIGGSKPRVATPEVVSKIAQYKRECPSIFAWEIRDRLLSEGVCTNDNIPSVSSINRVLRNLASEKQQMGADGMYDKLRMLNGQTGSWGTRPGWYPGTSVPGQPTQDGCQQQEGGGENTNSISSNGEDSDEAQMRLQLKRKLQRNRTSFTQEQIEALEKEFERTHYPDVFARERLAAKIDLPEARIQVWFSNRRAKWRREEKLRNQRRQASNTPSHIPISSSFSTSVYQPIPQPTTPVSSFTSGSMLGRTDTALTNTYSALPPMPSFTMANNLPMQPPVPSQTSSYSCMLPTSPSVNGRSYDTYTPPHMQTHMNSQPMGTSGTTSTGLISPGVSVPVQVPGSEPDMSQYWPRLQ

The assay concerns the target Paired box protein Pax-6 (Homo sapiens) (UniProt P26367). Put plainly: ATG_Pax6_CIS: Attagene CIS-FACTORIAL HepG2 Assay for human Paired Box 6 (PAX6) (AID 2282956). The note with it: HepG2 CIS-FACTORIAL PAX6 reporter transcription, RNA readout; actives raise or lower the signal. The method in brief:
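HepG2 cells transiently transfected with cis-promoter-driven multiplexed reporter units sensing endogenous transcription factor activity; 24 h chemical exposure. Reporter mRNA quantified by RT-PCR, 6-FAM labelling, HpaI digestion and capillary electrophoresis; bidirectional fit versus DMSO baseline.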
For the molecule `CCCCCCCCCCBr`, the call was inactive.

Turning to `N#CCCC(Br)(C#N)CBr` (centres undefined), the AC50 was 46.3 µM (active).

Turning to `O=C(NC(=O)c1c(F)cccc1F)Nc1cc(Cl)c(Oc2ncc(C(F)(F)F)cc2Cl)c(Cl)c1`, the molecule was called inactive.

On to `C=C(C)[C@@H]1CC=C(C=O)CC1`, for which the call was inactive. In the case of `Cc1cc(SCc2sc(-c3ccc(C(F)(F)F)c(F)c3)nc2C)ccc1OCC(=O)O`, the half-maximal activity concentration (AC50) is 33.4 µM (active). `ClCc1ccccc1CCl`: the AC50 is 25.7 µM (active). Take `N#Cc1ccc(Cl)cc1`: the molecule was classed as inactive.

As to `C[N+](C)(C)Cc1ccccc1`, the molecule was classed as inactive. As for `O=C1C=CC(=O)c2ccccc21`, the outcome was inactive. On to `CC(O)(CS(=O)(=O)c1ccc(F)cc1)C(=O)Nc1ccc(C#N)c(C(F)(F)F)c1` (centres undefined), for which the call was inactive. Regarding `CCOC(=O)CC(=O)CCl`, the AC50 is 27.4 µM (active).

In the case of `O=C(NC(=O)c1c(F)cccc1F)Nc1cc(Cl)c(OC(F)(F)C(F)C(F)(F)F)cc1Cl` (centres undefined), the molecule was called inactive.

Consider `C=CC(=O)NC(C)(C)CC(C)=O`, for which the call was inactive. On the same count and under the same terms, with `CC(C)CP(=S)(S)CC(C)C` the entry was “inactive”. Turning to `Cc1cc(C(F)(C(F)(F)F)C(F)(F)F)ccc1NC(=O)c1cccc(I)c1C(=O)NC(C)(C)CS(C)(=O)=O`, the outcome was inactive. Turning to `O=S1OC[C@@H]2[C@H](CO1)[C@]1(Cl)C(Cl)=C(Cl)[C@@]2(Cl)C1(Cl)Cl` (some centres undefined), the call was inactive. For `CC1(C)[C@H](/C=C2\CCSC2=O)[C@@H]1C(=O)OCc1coc(Cc2ccccc2)c1`, the AC50 is 11.1 µM (active). For the molecule `CNC(=O)CSP(=O)(OC)OC`, the molecule was called inactive. Still for that read-out and setting: the entry for `c1csc(-c2ccc(-c3cccs3)s2)c1` is “inactive”; for `C1CCC(C2CCCCC2)CC1` it is “inactive”. The same measure, in the same setting: the entry for `NC(=O)c1ccc(N)nc1` is “inactive”; for `CC(F)(F)CC(F)(F)F` it is “inactive”. In the case of `C=CC(=O)[O][Sn]([CH2]CCC)([CH2]CCC)[CH2]CCC`, the half-maximal activity concentration (AC50) is 0.52 µM (active). Same read-out and setting: with `O=S(=O)(C(Cl)(Cl)Cl)C(Cl)(Cl)Cl` the figure was 16 µM (active). As to `COC(=O)c1cc(Oc2ccc(Cl)cc2Cl)ccc1[N+](=O)[O-]`, the call was inactive. Regarding `CC(C)(c1ccc(O)c(-c2ccccc2)c1)c1ccc(O)c(-c2ccccc2)c1`, the call was inactive.

For `Clc1cc(C(Cl)(Cl)Cl)cnc1Cl`, the AC50 was 8.8 µM (active). `CCOC(=O)OC1=C(c2cc(C)ccc2C)C(=O)NC12CCC(OC)CC2` (centres undefined): the call was inactive. With `CCCSP(=S)(OCC)Oc1ccc(SC)cc1` (centres undefined), the result was inactive.

Consider `CN(C1CCCCC1)C1CCCCC1`, for which the molecule was called inactive. Still for that read-out and setting: the entry for `ClCCN1CCOCC1` is “inactive”. On the same count and under the same terms, with `FC(F)OCC(F)(F)C(F)(F)F` the entry was “inactive”. Turning to `N#Cc1ccccc1N`, the result was inactive. `[F][Sn]([c]1ccccc1)([c]1ccccc1)[c]1ccccc1`: the AC50 was 0.346 µM (active). With `C[As+](C)(C)CC(=O)[O-]`, the call was inactive. Take `O=C(Nc1ccc(Br)cc1)c1cc(Br)cc(Br)c1O`: the AC50 was 93.2 µM (active). Turning to `O=[N+]([O-])c1ccc(Cl)c([N+](=O)[O-])c1`, the molecule was classed as inactive. In the case of `CC(=Cc1ccccc1)[N+](=O)[O-]`, the half-maximal activity concentration (AC50) was 11.1 µM (active). For `CCOc1ccc(N)cc1`, the result was inactive.

A word on the AC50: it is the concentration giving half of the maximal activity seen.
